From PubChem BioAssay (NCI)
The panel holds about 83,000 compounds, 20% with a hit somewhere; the sample as a whole holds those more often.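 Treatment: one concentration, 48 hours, 96-well format. Scoring: percent growth, with anything below 10 considered active.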 Unmarked numbers belong to inactive results. Calls of active or inactive are those of the source.

test system: HL-60(TB) leukemia; assay: NCI-60 one-dose screen, 48 h (100 = growth as untreated, 0 = no growth, -100 = all killed); conditions: 10 µM unless noted

| Compound | growth |
| --- | --- |
| CN1CCN(Cc2ccc(NC(=O)c3cncc(C#Cc4cnc(N)c5ncccc45)c3)cc2C(F)(F)F)CC1 | 13% |
| COc1ccc(C(=O)/C=C/c2cc(-c3ccc(OC)c(OC)c3)n[nH]2)cc1OC | -25.4% (active) |
| O=C1Nc2ccccc2/C1=C/c1cccn1CCCCCCn1c2ccccc2c(=O)c2ccccc21 | 54.5% |
| COc1cc(NCCCN(CC(C)C)CC(C)C)c2ncccc2c1 | 89.8% |
| CC(C)n1cc(C2=C(c3cccc4ccccc34)C(=O)NC2=O)c2cc(Br)ccc21 | 54.1% |
| CC(=O)c1cc(Cl)ccc1O | 103% |
| CNCCCNCCCN1C(=O)c2ccc3c4c(ccc(c24)C1=O)C(=O)N(CCCNCc1ccccc1OC)C3=O | -38.1% (active) |
| CN(C)CCCSc1ccccc1NC1=C(Cl)C(=O)C(Nc2ccccc2SCCCN(C)C)=C(Cl)C1=O | -34.8% (active) |
| N=c1c2c(=O)n3c(nc2nc2sc4ccc(Cl)cc4n12)-c1ccccc1Sc1ccccc1-3 | 4.46% (active) |
| CN(C)c1ccc(O)c2c1CC1CC3C(N(C)C)C(=O)C(C(N)=O)=C(O)C3(O)C(=O)C1=C2O (centres undefined) | 51.3% |
| COc1ccc(/C=C\C(=O)/C=C/c2ccc(OC)cc2)cc1 | 50.2% |
| CCOC(=O)Cc1cnn(C)c1NC(=O)c1ccc(Cl)cc1NC(C)=O | 102% |
| Cc1ccc(NC(=O)c2[nH]c(SCCN(C)C)nc2-c2ccc(F)cc2)cc1C#Cc1cnc2cccnn12 | -54.9% (active) |
| COc1c(Cl)cc(Cl)cc1Cl | 98.7% |
